USP30 block = inhibitors of human USP30 deubiquitinase; Ubiquitin carboxyl-terminal hydrolase 30 (Homo sapiens), Q70CQ3; purified USP30, Ub-rhodamine cleavage fluorescence; inhibition, % at 25 µM; 47,000 compounds, 5.3% hits
OTUD3 block = inhibitors of human OTUD3 deubiquitinase; OTU domain-containing protein 3 (Homo sapiens), Q5T2D3; purified OTUD3, Ub-rhodamine fluorescence, 2 h; inhibition, % at 25 µM; 47,000 compounds, 0.7% hits; AID 1645858, 2021
USP28 block = inhibitors of human USP28 deubiquitinase; Ubiquitin carboxyl-terminal hydrolase 28 (Homo sapiens), Q96RU2; purified USP28, Ub-rhodamine cleavage fluorescence, 30 min; inhibition, % at 25 µM; 47,000 compounds, 3% hits; AID 1645857, 2021
USP17 block = inhibitors of human USP17 deubiquitinase; Ubiquitin carboxyl-terminal hydrolase 17-like protein 5 (Homo sapiens), A8MUK1; purified USP17, Ub-rhodamine cleavage fluorescence, 3 h; inhibition, % at 50 µM; 47,000 compounds, 6.5% hits
Target sequence (A8MUK1 whole entry, looked up): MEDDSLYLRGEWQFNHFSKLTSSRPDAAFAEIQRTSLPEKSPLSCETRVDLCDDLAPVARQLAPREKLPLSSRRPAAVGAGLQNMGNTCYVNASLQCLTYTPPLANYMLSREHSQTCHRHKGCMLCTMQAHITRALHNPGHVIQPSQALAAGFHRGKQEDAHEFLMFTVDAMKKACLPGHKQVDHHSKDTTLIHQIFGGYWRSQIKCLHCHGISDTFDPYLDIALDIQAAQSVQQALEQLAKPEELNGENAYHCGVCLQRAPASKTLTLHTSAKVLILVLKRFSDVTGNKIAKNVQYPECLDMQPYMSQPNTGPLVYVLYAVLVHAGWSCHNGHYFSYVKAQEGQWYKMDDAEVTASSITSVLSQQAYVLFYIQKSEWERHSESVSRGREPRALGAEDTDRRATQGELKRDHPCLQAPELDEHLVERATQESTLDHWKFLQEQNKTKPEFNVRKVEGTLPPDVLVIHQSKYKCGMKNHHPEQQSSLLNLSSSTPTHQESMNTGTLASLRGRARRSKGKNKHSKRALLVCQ
Of the large screens only hits and unclear results are named; the others gave an inactive call. Sampled rows, rich in hits. Any-hit rate of the full collection: about 12%. Cut-off read from the data, not from the text of the source: active = inhibition above about 30%; inactive = the rest.

COc1ccc(OC)c(NC(=O)CN2CCC(c3nc4ccccc4[nH]3)CC2)c1	none
CC(C)c1cc(NCc2ccco2)n2nc(-c3cccnc3)nc2n1	USP30 block 36.6, USP17 block 31.3
Cc1nn(-c2cc(N3CCCCC3)ncn2)c(C)c1CCC(=O)NCc1ccccc1	none
O=C(c1ccc(Br)o1)N(Cc1ccccc1Cl)c1ccccn1	USP28 block 31
O=C(CSc1cnc2ccccc2n1)NCc1ccc2c(c1)OCO2	none
CC1CCN(C(=O)Nc2ccc3ccccc3c2)Cc2nc3ccccc3n21 (centres undefined)	USP30 block 33
O=C(Cn1ncc2c(N3CCCCCC3)ncnc21)NCc1ccccc1	USP30 block 70.2
O=C(Nc1ccc(Cl)cc1F)c1cnc(-c2ccccc2)nc1-c1ccncc1	none
CCC(=O)Nc1nc2cc(NC(=O)Nc3cccc(C)c3)ccc2s1	USP30 block 38
Cc1ccc(-n2nnc(-c3noc(-c4ccccn4)n3)c2C)cc1	none
COc1cc(N)c(Cl)cc1C(=O)OCC(=O)Nc1ccc2c(c1)OCCO2	USP28 block 37.0
Cc1ccccc1Cn1ccc(NC(=O)c2noc(C)c2[N+](=O)[O-])n1	USP28 block 75
Cc1ccccc1NC(=O)Cc1nc(-c2cccc3ccccc23)cs1	USP17 block 47
COc1cc(OC)cc(C(=O)N2CCC(C(=O)Nc3ccc4c(c3)OCCO4)CC2)c1	USP28 block 49
CC(=O)Nc1ccc(NC(=O)c2ccc(N3C(=O)N4CCc5c([nH]c6ccccc56)[C@@]4(C)C3=O)cc2)cc1	USP28 block 30.6
Cc1cccc(NC(=O)c2ccc(C)c(C)c2)c1	USP28 block 34.2
O=C(Cc1cccc(F)c1)NCC(=O)Nc1nc2ccccc2[nH]1	none
c1ccc(CNc2ccc(-c3ccccc3)nn2)cc1	USP30 block 45, USP28 block 37
CCn1c(COc2ccc3c(c2)OCO3)nnc1SCc1ccc([N+](=O)[O-])cc1	none
COc1cccc(CNC(=O)CCCCCn2c(=O)[nH]c3ccccc3c2=O)c1	USP30 block 41
Cc1ncoc1C(=O)N1CCCC(c2ncc(Cc3cccc(F)c3)o2)C1 (centres undefined)	none
Cc1ccc(-c2c[nH]n3c(=O)cc(CC(C)n4cccn4)nc23)cc1 (centres undefined)	none
CC(=O)Nc1cc(C(=O)NC(C)c2ccccc2)c2ccc(C)nc2c1 (centres undefined)	none
Cc1ccc(CNC(=O)CCc2c(C)nn(-c3cc(N4CCOCC4)ncn3)c2C)cc1	none
NS(=O)(=O)c1cccc(NC(=O)CCc2nc3ccccc3s2)c1	none
COc1ccc(-c2ccc(CCC(=O)NCC3CCCO3)o2)cc1 (centres undefined)	none
Cc1ccccc1-c1cc(CC2(C(=O)O)CCCN(C(=O)C3CC3)C2)on1 (centres undefined)	none
CCn1ncc(S(=O)(=O)Nc2ccn(Cc3ccccc3C)n2)c1C	none
O=C(Nc1ccncc1)c1cn(Cc2ccccc2)cc2c(=O)n(-c3ccccc3)nc1-2	USP30 block 50
COc1cc(OCC(=O)NC(C)C)cc2c1C(=O)O[C@@H](C)CCCC(=O)CCCCC2	none
COc1cc(OC)c2c(C)c(CC(=O)Nc3cccc(C(C)O)c3)c(=O)oc2c1 (centres undefined)	USP17 block 30.3
CC(=O)c1ccc(NC(=O)CCn2c(=O)c3cccn3c3ccccc32)cc1	USP17 block 43
O=C(NC1CCCCC1)N1Cc2[nH]cnc2C[C@H]1c1nc(-c2ccc(F)cc2)no1	none
O=S(=O)(c1ccc(-c2ccc(Cl)cc2Cl)cc1)C1CCNCC1	USP30 block 44.5, USP28 block 44.2
O=C(CSc1ccc2ccccc2c1)Nc1ccc2c(c1)OCCCO2	none
COCCn1ccc2nc(C)c(C(=O)NCc3ccccc3)cc2c1=O	none
Cc1cc2nc(CSc3ccccc3NC(=O)Nc3cccc(C(F)(F)F)c3)cc(=O)n2o1	none
O=C(Cn1c(=O)n(Cc2ccccc2)c(=O)c2cc(Cl)ccc21)NCc1ccco1	none
COc1ccc2nc(N3C(=O)c4oc5ccccc5c(=O)c4C3c3ccc([N+](=O)[O-])cc3)sc2c1 (centres undefined)	none
Cc1cccc(O)c1-c1nc2c(-c3nc4c(C(=O)O)cccc4o3)cccc2o1	OTUD3 block 33.3, USP17 block 46.7
Cc1cc(-c2cnc(NCc3ccc(F)cc3)nc2-c2ccco2)on1	USP17 block 32.7
Cc1cccc(NS(=O)(=O)c2cc(C(=O)Nc3ccccc3)ccc2Cl)c1	none
COc1cc(OC)cc(C(=O)Nc2n[nH]c(C)c2-c2cccc(C)c2)c1	none
COc1cccc(-c2cc(C(=O)N3CC(c4nc5ccccc5[nH]4)C3)[nH]n2)c1	USP28 block 32.6
CO[C@@H]1C[C@@H](C[C@H]2CC[C@H](C)[C@H]([C@@H](C)C(=O)O)O2)O[C@]2(O[C@](C)([C@H]3CC[C@@](C)([C@@H]4O[C@@H]([C@H]5O[C@](C)(O)[C@H](C)C[C@@H]5C)C[C@@H]4C)O3)C[C@H]2C)[C@@H]1C	USP30 block 34
CCOC(=O)c1sc2ccccc2c1S(=O)(=O)Nc1cccc(F)c1	none
OC(/C=C/c1c[nH]c2ccccc12)C(F)(F)F (centres undefined)	none
COc1cccc(-c2cc(C(=O)N3CCC4(CC3)OCCO4)[nH]n2)c1	none
O=C(Nc1cc(F)c2nc(N3CCOCC3)ccc2c1)c1ccc(Br)o1	USP17 block 84.6
O=S(=O)(c1ccc(Cl)cc1)N1CCN(Cc2nnnn2-c2ccc(F)cc2)CC1	none
O=c1cc(CNc2cccc(Cl)c2)nc2sccn12	none
COc1ccc(-c2nc3[nH]c(=O)cc(NC(=O)Cc4ccccc4)n3n2)cc1	none
COc1cccc(C(=O)Nc2nc(-c3nnn(-c4ccc(C)c(F)c4)c3C)ns2)c1	USP30 block 95, USP28 block 64, USP17 block 61
Cc1ccc2nc(NC(=O)CN3CCC(C(N)=O)CC3)sc2c1	none
COc1ccc(-c2cnnn2-c2ccc(NC(=O)c3c(F)cccc3F)cc2)cc1OC	USP30 block 83 (no result: USP17 block)
C[C@]12C(=O)N(c3cccc(C(=O)O)c3)C(=O)N1CCc1c2[nH]c2ccccc12	USP30 block 36.3
Cc1ccc(-n2cc3c(N4CCCC(C(=O)NCC5CCCCC5)C4)ncnc3n2)cc1 (centres undefined)	USP30 block 38.6, USP17 block 59.8
CCCC1Cc2c(sc3nc(SCC)nc(N)c23)CO1 (centres undefined)	USP17 block 81
COc1cccc(C(=O)Nc2ccc(Cn3cncn3)cc2)c1OC	none
Cc1nnc(NC(=O)C2CCN(S(=O)(=O)c3ccc4c(c3)CCC4)CC2)o1	none
CS(=O)(=O)NC1CCCN(C(=O)Nc2cccc3ccccc23)C1 (centres undefined)	USP17 block 86.9
CCc1cc(C(=O)Nc2ccc(C3CCc4nncn4C3)cc2)on1 (centres undefined)	USP28 block 33.9
N#Cc1c(N)nc2c(c1-c1ccccc1)CCc1ccccc1-2	none

From PubChem
